High-throughput results as filed in PubChem.
HEK cytotox: Cytotoxic Profiling in HEK 293 Cell Line of Diverse Libraries Using Quantitative High-Throughput Screening; HEK 293 viability, ATP luminescence (CellTiter-Glo), 48-72 h; Potency, µM (titrated, usually from 115 µM), for inactives: at the top dose activity change, negative = cytotoxicity, usual class: inhibitors; hit rate 6.6% among 94,000; note: % is set by controls: 0 for no effect and ±100 for the full control effect; nearly all actives have a fitted effect of over 60% in size
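Cytotoxicity was scored by loss of ATP-coupled luminescence (CellTiter-Glo) in HEK 293 cells. Compound treatment ran 48 or 72 hr at 37 degree Celsius, 5% CO2, 95% humidity.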
3T3 cytotox: Cytotoxic Profiling in NIH 3T3 Cell Line of Diverse Libraries Using Quantitative High-Throughput Screening; NIH 3T3 viability, CellTiter-Glo ATP luminescence, 48-72 h; Potency, µM (highest dose often 96.7 µM), inactives show at the highest dose activity change, negative = cytotoxicity, hits mostly inhibitors; hit rate 4.3% among 94,000; note: % is set by controls: 0 for no effect and ±100 for the full control effect; nearly all actives have a fitted effect of over 55% in size
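First NIH 3T3 cells are plated at 400 cells/well; next compound is pinned in; then plates incubate 48 or 72 hr at 37 °C; finally CellTiter-Glo is added and luminescence read after 10 min.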
FLuc inh: Firefly luciferase inhibition profiling of diverse chemical library using quantitative high-throughput screening; Luciferin 4-monooxygenase (Photinus pyralis), P08659; purified P. pyralis luciferase, luminescence, biochemical; Potency, µM (doses to about 115 µM), actives largely listed as inhibitors; hit rate 2.5% among 76,000; AID 1347043, 2019; note: % is set by controls: 0 for no effect and ±100 for the full control effect; nearly all actives have a fitted effect of over 65% in size
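Cell-free enzyme assay, 10nM P. pyralis luciferase, luciferin and ATP each at 10uM. Inhibition profiled over a 6-point titration, read as luminescence.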
NPR1 antag: Natriuretic polypeptide receptor (hNpr1) antagonism - Primary qHTS. Potency, µM (series often up to 46.3 µM), inactives show top-dose activity change, negative = inhibition, usual class: inhibitors. Atrial natriuretic peptide receptor 1 (Homo sapiens), P16066. HEK293 hNpr1 GloSensor cGMP, ANP-stimulated luminescence. AID 1347048, 2019. hit rate 1.6% among 76,000; calls by dose curve; note: % is set by controls: 0 for no effect and ±100 for the full control effect; nearly all actives have a fitted effect of over 60% in size
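Compound pre-incubated 30 min at room temperature on GloSensor-loaded HEK293 cells stably carrying hNpr1 and the pGS-40F cGMP biosensor. Stimulation uses hNppA at 0.1 nM final; luminescence is taken at baseline and 20 min post-agonist.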
Npr1 antag conf: Natriuretic polypeptide receptor (hNpr1) antagonism - Confirmation; shares compounds with NPR1 antag; hit rate 76% among 1,400; HEK293 hNpr1 cGMP GloSensor luminescence, ANP-stimulated; Potency, µM (titrated, usually from 57.6 µM), for the others: top-dose activity change, negative = inhibition, hits mostly inhibitors; calls by dose curve; note: nearly all actives have a fitted effect of over 70% in size
NPR2 antag: Natriuretic polypeptide receptor (hNpr2) antagonism - Subtype selectivity assay. shares compounds with NPR1 antag. HEK293 hNpr2 GloSensor cGMP luminescence, CNP-stimulated. Potency, µM (highest dose often 57.6 µM), inactives show at the top dose activity change, negative = inhibition, most hits filed as inhibitors. hit rate 67% among 1,400; calls by dose curve; note: nearly all actives have a fitted effect of over 70% in size
FLuc inh counter: Natriuretic polypeptide receptor (hNpr1) antagonism - Confirmation firefly luciferase (FLuc) inhibition counterscreen. purified FLuc enzyme, luminescence, Km substrate. Potency, µM (highest dose often 57.6 µM), without a hit: at the highest dose activity change, negative = inhibition, usual class: inhibitors. hit rate 0.7% among 1,400. shares compounds with NPR1 antag; note: 0% is about no effect
GloSensor ctrl: Natriuretic polypeptide receptor (hNpr1) antagonism - Counterscreen GloSensor control cell line | hit rate 69% among 1,400 | Potency, µM (doses to about 57.6 µM), for the others: at the top dose activity change, negative = inhibition, most hits filed as inhibitors | HEK293 GloSensor cGMP, SNP-stimulated, luminescence | shares compounds with NPR1 antag | AID 1347051, 2019; calls by dose curve; note: % is set by controls: 0 for no effect and ±100 for the full control effect; nearly all actives have a fitted effect of over 70% in size
An asterisk follows results filed as active; i = inactive; ? = inconclusive; nt = not tested or not shown; [ ] = dose if it differs, or a comment. An excerpt weighted towards active compounds, which were near 11% of everything screened. Unless noted, calls come from the whole dose curve; as a rule, active = well fitted curve in the direction sought with a large enough effect; inconclusive = small, poorly fitted or top-dose-only effect, or another doubt; inactive = no such curve, though single readings can be large; an effect the other way counts as inactive or inconclusive. Potency is the fitted concentration of half-maximal effect.

SMILES | HEK cytotox | 3T3 cytotox | FLuc inh | NPR1 antag | Npr1 antag conf | NPR2 antag | FLuc inh counter | GloSensor ctrl
CN1CCN(c2cc(=O)c3ccnc(NCc4ccccc4)c3o2)CC1 | i | ? | i | 4%[70.6 µM] | nt | nt | nt | nt
O=C(c1cc(-c2ccccc2F)cc2c1OCCN2Cc1cccnc1)N1CCC1 | ? | ? | i | ? | ? | ? | 1%[86.2 µM] | -11%[86.2 µM]
COc1ccc(OC)c(NC(=O)Cn2c(N3CCC(C)CC3)nc(C)cc2=O)c1 | ? | ? | i | 13µM* | 22µM* | 22µM* | 4% | 24µM*
COc1ccc(CN2CC3(CCN(C(=O)Nc4cccc(C(F)(F)F)c4)CC3)C2=O)cc1 | ? | ? | i | 16µM* | ? | ? | 0% | ?
COc1cccc(CNC(=O)c2ccc3nnc(-c4ccc(C(F)(F)F)cc4)n3c2)c1 | -2% | -17% | nt | nt | nt | nt | nt | nt
Cc1c(CC(=O)NC(C)C2CC2)c2c(n1Cc1ccccc1F)CCCC2=O (stereo unspecified) | ? | ? | i | -5% | nt | nt | nt | nt
O=C(Nc1ccc2oc(-c3ccccc3)nc2c1)C1CCN(c2cnn(Cc3ccccc3)c(=O)c2)C1 (stereo unspecified) | -4% | -1% | ? | -2% | nt | nt | nt | nt
O=C(c1cccc2[nH]ccc12)N1CCCC(n2cc(-c3nc(C4CC4)no3)nn2)C1 (stereo unspecified) | ? | ? | i | 11µM* | 27µM* | ? | -1% | ?
Cc1ccc(C(=O)N2CCCC(n3cc(-c4nc(C5CC5)no4)nn3)C2)s1 (stereo unspecified) | ? | -27% | i | -8% | nt | nt | nt | nt
Cc1cc(C)n(CC(=O)N[C@@H]2CN(Cc3ccccc3)C[C@H]2CN(C)C)c(=O)n1 | 3% | i | i | 11µM* | -16% | -12% | 0% | 14%
Cc1nn2c(c1-c1ccccc1[S+](C)(=O)[O-])N(CCC(C)C)CCC2 | ? | ? | i | 11µM* | 3.1µM* | 8.9µM* | 0%[86.2 µM] | 3.1µM*
COc1cccc(CNC(=O)C2CCN(c3cc(C(F)(F)F)ncn3)CC2)c1 | -13% | -22% | i | ? | ? | ? | 0% | ?
CCS(=O)(=O)N1CCC[C@H](n2c(=O)n(C)c3cccnc32)C1 | i | -1% | i | 0% | nt | nt | nt | nt
NS(=O)(=O)c1ccc(CCNC(=O)c2cc3n(n2)CC(c2ccc(Cl)cc2)OC3)cc1 (stereo unspecified) | 45µM* | ? | i | 14µM* | 24µM* | ? | 1% | 24µM*
COc1cc(F)cc(-c2ccc(COc3ccc4c(cnn4CCC(=O)O)c3)cc2)c1 | ? | ? | ? | 0%[70.6 µM] | nt | nt | nt | nt
CCC1=C(C(=O)OC)C(c2ccccc2Cl)N2C(CC(=O)N(C)Cc3ccccc3)=CSC2=N1 (stereo unspecified) | ? | ? | i | ? | ? | ? | 1% | ?
